Reference: PubChem BioAssay (Tox21)
Records with an inconclusive call do not appear. A call without a number means that no potency is given here. The source made the active and inactive calls. Unless noted, calls come from the whole dose curve; as a rule, active = well fitted curve in the direction sought with a large enough effect in the repeat runs; inconclusive = weak or mixed curves; inactive = no such curve, though single readings can be large; an effect the other way counts as inactive or inconclusive.

Legend:
[1] = biological target: Estrogen receptor (Homo sapiens) (UniProt P03372); assay: qHTS assay to identify small molecule antagonists of the estrogen receptor alpha (ER-alpha) signaling pathway using the BG1 cell line in the presence of 0.1 nM 17-beta-estradiol (AID 1259244); note: nearly all actives have a fitted effect of over 50% in size
Outline: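 Cells: VM7Luc4E2, endogenous ER-alpha, 4x ERE-luc stable. Pre-culture 5 d, phenol red-free, charcoal-stripped FBS. Plated 24 h, compound + E2 0.1 nM final, 22 h 37C/5% CO2. Readout ONE-Glo luminescence.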

[2] = qHTS assay to identify small molecule HDAC inhibitors (AID 1259364); note: top concentration of the series differs between compounds; nearly all actives have a fitted effect of over 45% in size
Outline: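 Luminescence from a cell-permeant luminogenic class I/II HDAC substrate reports endogenous deacetylase activity in intact HCT-116 cells treated with compounds for 2 h.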

[3] = qHTS assay to identify small molecule HDAC inhibitors - cell viability counter screen (AID 1259365); note: series mostly up to about 92 µM; nearly all actives have a fitted effect of over 50% in size
Outline: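 CellTiter-Glo luminescence (30 min, room temperature) reported viability after a 2 h compound exposure at 37 C. Cells: wild-type HCT-116, 1,500 per well, seeded the night before.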

[4] = qHTS assay to identify small molecule agonists of the sonic hedgehog signaling (Shh) pathway - cell viability counter screen (AID 1259366); note: nearly all actives have a fitted effect of over 50% in size
Outline: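 Cytotoxicity counter screen: CellTiter-Fluor reagent added after 23 h compound exposure, then 1 h at 37C and fluorescence read. Cells were 3T3 Gli1-Luc, seeded 2,000 per well and dosed 4 h post-plating.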

[5] = qHTS assay to identify small molecule antagonists of the sonic hedgehog signaling (Shh) pathway - cell viability counter screen (AID 1259367); note: nearly all actives have a fitted effect of over 55% in size
Outline: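 NIH/3T3-derived Gli1-Luc reporter cells (2,000 per well) rested 4 hr at 37 C, then received DMSO compounds plus conditioned medium. After 23 hr of treatment, CellTiter-Fluor was added for 1 hr at 37C and fluorescence read.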

[6] = qHTS assay to identify small molecule agonists of the sonic hedgehog signaling (Shh) pathway (AID 1259368; calls by dose curve;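 note: NIH/3T3-derived 3T3Gli1-Luc cells carrying a stable Gli1-driven firefly luciferase reporter; series mostly up to about 92 µM; nearly all actives have a fitted effect of over 15% in size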)
Outline: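 3T3Gli1-Luc (NIH/3T3 clone, stable Gli1-Luc); 4 hr pre-incubation, then cpd in DMSO 24 hr, 37 C/5% CO2; luciferase reagent 30 min RT; luminescence.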

[7] = qHTS assay to identify small molecule antagonists of the sonic hedgehog signaling (Shh) pathway (AID 1259369; calls by dose curve; note: nearly all actives have a fitted effect of over 45% in size; note: potency is the fitted concentration of half-maximal effect)
Outline: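 3T3Gli1-Luc, conditioned-medium-stimulated, 24hr cpd, 37C/5% CO2; Gli1-driven firefly Luc luminescence after 30min RT with luciferase reagent. Cells plated 4hr before cpd.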

[8] = biological target: Estrogen receptor beta (Homo sapiens) (UniProt Q92731); assay: qHTS assay to identify small molecule agonists of the estrogen receptor beta (ER-beta) signaling pathway (AID 1259377; active = well fitted activation curve with a large enough effect in the signal ratio in the repeat runs, not every such curve was filed as active; the % refers to the signal ratio)
Outline: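 Ratiometric beta-lactamase FRET read-out came after 2 h substrate loading at room temperature. It followed 16 h compound treatment at 37C of GripTite HEK293T cells carrying a UAS-bla reporter, plated in 2% charcoal-stripped FBS medium.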

[9] = qHTS assay to identify small molecule phospholipidosis (PLD) inducers (AID 1259344; active = well fitted curve in the direction sought with a large enough effect; an effect the other way counts as inactive or inconclusive)
Outline: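 HepG2 cells on collagen I, attached 4 h at 37 C, were co-treated with compound and LipidTOX Red dye for 24 h at 37 C, then fixed with paraformaldehyde plus Hoechst 33342 and imaged by high-content microscopy for phospholipid accumulation.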

Sequence of Estrogen receptor beta (Homo sapiens) (Q92731 whole entry, looked up): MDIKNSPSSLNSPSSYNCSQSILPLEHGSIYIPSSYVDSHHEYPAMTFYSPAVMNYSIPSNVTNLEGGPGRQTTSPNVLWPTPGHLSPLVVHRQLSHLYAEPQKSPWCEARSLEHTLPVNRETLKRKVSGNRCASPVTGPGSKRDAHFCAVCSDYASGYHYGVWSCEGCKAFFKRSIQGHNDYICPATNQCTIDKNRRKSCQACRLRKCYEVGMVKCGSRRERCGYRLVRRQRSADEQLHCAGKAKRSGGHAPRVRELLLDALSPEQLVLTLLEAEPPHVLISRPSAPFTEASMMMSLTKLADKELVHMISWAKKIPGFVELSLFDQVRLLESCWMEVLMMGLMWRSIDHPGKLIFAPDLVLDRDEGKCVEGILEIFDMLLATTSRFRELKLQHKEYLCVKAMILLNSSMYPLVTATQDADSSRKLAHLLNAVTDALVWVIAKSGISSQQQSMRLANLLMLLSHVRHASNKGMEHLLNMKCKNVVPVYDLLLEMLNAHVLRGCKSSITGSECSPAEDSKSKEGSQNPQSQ
Sequence of Estrogen receptor (Homo sapiens) (P03372 whole entry, looked up): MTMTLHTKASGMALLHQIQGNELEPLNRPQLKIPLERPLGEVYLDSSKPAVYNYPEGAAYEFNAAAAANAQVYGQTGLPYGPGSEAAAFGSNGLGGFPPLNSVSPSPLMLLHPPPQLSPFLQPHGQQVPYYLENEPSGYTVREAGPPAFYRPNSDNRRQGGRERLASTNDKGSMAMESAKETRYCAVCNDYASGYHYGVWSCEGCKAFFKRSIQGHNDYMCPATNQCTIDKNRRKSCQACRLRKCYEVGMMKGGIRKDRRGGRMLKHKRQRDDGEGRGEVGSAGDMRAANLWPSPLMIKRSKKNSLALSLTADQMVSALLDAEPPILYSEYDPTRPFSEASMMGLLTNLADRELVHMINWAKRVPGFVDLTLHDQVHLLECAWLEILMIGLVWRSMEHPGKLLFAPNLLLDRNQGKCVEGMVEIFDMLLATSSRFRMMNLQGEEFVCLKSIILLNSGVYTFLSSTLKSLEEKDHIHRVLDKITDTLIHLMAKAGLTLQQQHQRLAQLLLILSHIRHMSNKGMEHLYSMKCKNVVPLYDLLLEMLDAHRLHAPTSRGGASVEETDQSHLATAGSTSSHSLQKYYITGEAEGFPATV

Row | Compound | outcome [1] | Potency [2] | outcome [3] | Potency [4] | Potency [5] | outcome [6] | Potency [7] | Potency [8] | outcome [9]
1 | CN(C)CCN(C)CCN(C)C | inactive | inactive | inactive | inactive | inactive | inactive | inactive |  | 
2 | C=CC(C)(CCC=C(C)C)OC(=O)CC (configuration not stated) | inactive | inactive | inactive | inactive | inactive | inactive | inactive | inactive | 
3 | O=C(O)CC(C(=O)O)S(=O)(=O)O (configuration not stated) | inactive | inactive | inactive | inactive | inactive | inactive | 30.6 µM (active) |  | 
4 | CCN(CC#N)c1cccc(C)c1 | inactive | inactive | inactive | inactive | inactive | inactive |  |  | 
5 | C=CCOCC(O)CO (configuration not stated) | inactive | inactive | inactive | inactive | inactive | inactive | inactive | inactive | 
6 | CC(CC=O)CC(C)(C)C (configuration not stated) | inactive | inactive | inactive | inactive | inactive | inactive | inactive |  | 
7 | CCOC(=O)OC(C)OC1=C(C(=O)Nc2ccccn2)N(C)S(=O)(=O)c2ccccc21 (configuration not stated) | inactive | inactive |  | inactive | inactive | inactive | inactive | inactive | inactive
8 | Clc1cc(Cl)cc(Cl)c1 | inactive | inactive | inactive | inactive | inactive | inactive | inactive | inactive | 
9 | CN1CCC(=C2c3ccccc3CCc3cccnc32)CC1 | inactive | inactive | inactive |  |  | inactive | 13.3 µM (active) |  | 
10 | CC(=O)C1CCCCC1=O (configuration not stated) | inactive | inactive |  | inactive | inactive | inactive | inactive |  | 
11 | C=COC(=O)C(C)(CC)CCC(C)C (configuration not stated) | inactive | inactive | inactive | inactive | inactive | inactive | inactive | inactive | 
12 | CC1OC1C1CCC2(C)OC2C1 (configuration not stated) | inactive | inactive | inactive | inactive | inactive | inactive |  | inactive | 
13 | CCCCCCC1CCC(=O)O1 (configuration not stated) | inactive | inactive |  | inactive | inactive | inactive | inactive | inactive | 
